The values below come from PubChem BioAssay (EPA / NIEHS).

Assay [1] in a line: ATG_DR4_LXR_CIS: Attagene CIS-FACTORIAL HepG2 Assay for human Liver X Receptor (LXR), DR4 submotif (AID 2282929). To be noted: HepG2 Attagene DR4 cis-reporter, mRNA transcription; AC50: actives raise or lower the signal unless noted; outcome: actives raise or lower the signal unless noted. A digest of the protocol:
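After transient transfection with multiplexed cis-promoter reporter units, HepG2 cells received test chemicals for 24 h. Reporter mRNA induction, detected by fluorescence after RT-PCR and capillary electrophoresis, was scored relative to DMSO.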

The target of assay [2] is Aryl hydrocarbon receptor (Homo sapiens) (UniProt P35869). In words: ATG_Ahr_CIS: Attagene CIS-FACTORIAL HepG2 Assay for human Aryl Hydrocarbon Receptor (Ahr) (AID 2282930). To be noted: HepG2 AhR cis-factorial reporter transcription; actives raise or lower the signal. A digest of the protocol:
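Reporter mRNA levels, quantified by RT-PCR and fluorescent capillary electrophoresis, reflect endogenous AhR transcriptional activity in HepG2 cells carrying transfected cis-promoter reporter constructs. Readout at 24 h post-dose; gain or loss fitted against DMSO baseline.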

Assay [3] can be described thus: ATG_AP_1_CIS: Attagene CIS-FACTORIAL HepG2 Assay for human Activator Protein 1 (AP-1) (AID 2282931). To be noted: HepG2 Attagene cis-factorial AP-1 reporter mRNA; actives raise or lower the signal. In a few lines:
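After 24 h incubation with test chemical, RNA from transfected HepG2 cells was reverse-transcribed, amplified, fluorescently labelled and digested before capillary electrophoresis. Reporters were driven by cis-regulatory promoters; activity fitted bidirectionally versus DMSO.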

Assay [4] can be described thus: ATG_AP_2_CIS: Attagene CIS-FACTORIAL HepG2 Assay for human Activator Protein 2 (AP-2) (AID 2282932). To be noted: HepG2 AP-2 cis-reporter, Attagene transcription factor profiling; AC50: actives raise or lower the signal unless noted; outcome: actives raise or lower the signal unless noted. A digest of the protocol:
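Transiently transfected HepG2 cells are exposed to chemical for 24 h. Reporter transcripts are then measured as fluorescence following RT-PCR and capillary separation, and gain- or loss-of-signal is fitted relative to DMSO.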

Assay [5] is described as follows: ATG_BRE_CIS: Attagene CIS-FACTORIAL HepG2 Assay for human Bone Morphogenetic Protein (BMP) Response Element (BRE) (AID 2282933). To be noted: HepG2 BMP response element reporter, Attagene transcription factor profiling; actives raise or lower the signal. A digest of the protocol: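 Endogenous transcription factor activity at a BMP response element was monitored in transfected HepG2 cells 24 h after dosing. Fluorescent RT-PCR products were resolved by capillary electrophoresis, and activity was fitted in both directions versus DMSO.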

For assay [6], the target named is Retinoic acid receptor alpha (Homo sapiens) (UniProt P10276). In words: ATG_DR5_RAR_CIS: Attagene CIS-FACTORIAL HepG2 Assay for human Retinoic Acid Receptor Alpha (RARE), DR5 submotif (AID 2282934). To be noted: HepG2 Attagene cis-factorial RARE DR5 reporter, mRNA; actives raise or lower the signal. In a few lines:
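Reporter transcripts from a DR5-regulated unit, measured via RT-PCR plus capillary electrophoresis, reflect endogenous RAR activity in transiently transfected human HepG2 liver cells. Exposure lasted 24 h; gain or loss of signal scored against DMSO.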

For assay [7], the target named is Transcription factor E2F1 (Homo sapiens) (UniProt Q01094). In words: ATG_E2F_CIS: Attagene CIS-FACTORIAL HepG2 Assay for human E2F Transcription Factor 1 (AID 2282935). To be noted: HepG2 Attagene cis-reporter, E2F reporter RNA transcripts; actives raise or lower the signal. A digest of the protocol:
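Fluorescent RT-PCR products, digested with HpaI for 2 h at 37 C, are separated by capillary electrophoresis. Source RNA comes from transfected HepG2 cultures treated for 24 h.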

The nature of assay [8]: ATG_E_Box_CIS: Attagene CIS-FACTORIAL HepG2 Assay for human Enhancer Box (E-box) (AID 2282936). To be noted: HepG2 E-box cis-reporter transcription, actives raise or lower the signal. A digest of the protocol: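 Fluorescent reporter fragments separated by capillary electrophoresis gave the signal; mRNA came from HepG2 cells transfected with cis-element reporters and treated 24 h. Curves fitted bidirectionally relative to DMSO controls.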

The nature of assay [9]: ATG_M_61_CIS: Attagene CIS-FACTORIAL HepG2 Assay for M61 Transcription Factor (Internal Marker) (AID 2282937). To be noted: HepG2 Attagene CIS-FACTORIAL M61 internal marker reporter; actives raise or lower the signal. In a few lines: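 Using transiently transfected HepG2 liver cells, reporter transcript levels were assessed 24 h post-dosing by RT-PCR and capillary electrophoresis. Changes in either direction were fitted relative to DMSO controls.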

A short description of assay [10]: ATG_EGR_CIS: Attagene CIS-FACTORIAL HepG2 Assay for human Early Growth Response 1 (EGR1) (AID 2282938). To be noted: HepG2 Attagene CIS-FACTORIAL EGR reporter mRNA; actives raise or lower the signal. A digest of the protocol:
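Fluorescent capillary-electrophoresis signal of reporter cDNA fragments serves as read-out. HepG2 cells bear transiently transfected cis-promoter reporter units and are exposed 24 h; gain- or loss-of-signal is fitted against DMSO.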

Assay [11] in a line: ATG_M_19_CIS: Attagene CIS-FACTORIAL HepG2 Assay for M19 Transcription Factor (Internal Marker) (AID 2282939). To be noted: HepG2 Attagene CIS-FACTORIAL M19 internal marker reporter; actives raise or lower the signal. In a few lines: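 Background-control endpoint from a multiplexed HepG2 reporter panel. Cells carrying cis-regulated reporter constructs are treated 24 h, then reporter transcripts are amplified, fluorescently labelled and sized by capillary electrophoresis. DMSO defines baseline.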

Assay [12] in a line: ATG_ERE_CIS: Attagene CIS-FACTORIAL HepG2 Assay for Estrogen Response Element (ERE) (AID 2282940). To be noted: HepG2 ERE cis-reporter, Attagene RNA transcript; actives raise or lower the signal. A digest of the protocol: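 Cells used were human hepatoma HepG2, transfected with multiple reporter transcription units under cis-regulatory promoters. Reporter mRNA, read 24 h post-dosing via fluorescent RT-PCR products on capillary electrophoresis, was fitted bidirectionally relative to DMSO.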

The nature of assay [13]: ATG_Ets_CIS: Attagene CIS-FACTORIAL HepG2 Assay for human Erythroblast Transformation Specific (ETS) (AID 2282941). To be noted: HepG2 ETS cis-reporter transcription; AC50: actives raise or lower the signal unless noted; outcome: actives raise or lower the signal unless noted. A digest of the protocol:
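RT-PCR/capillary electrophoresis fluorescence read-out of reporter mRNA; HepG2 transient multi-reporter transfection; 24 h compound exposure; gain or loss of signal fitted bidirectionally relative to DMSO.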

The target in assay [14] is Hepatocyte nuclear factor 3-beta (Homo sapiens) (UniProt Q9Y261). Put plainly: ATG_FoxA2_CIS: Attagene CIS-FACTORIAL HepG2 Assay for human Forkhead box A2 (FOXA2) (AID 2282942). To be noted: HepG2 cis-reporter transcription factor activity, 24 h; actives raise or lower the signal. In a few lines:
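Fluorescence signal of reporter cDNA fragments, separated by capillary electrophoresis, reflects endogenous transcription factor activity in transfected HepG2 after 24 h. Both increases and decreases fitted against DMSO.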

A short description of assay [15]: ATG_FoxO_CIS: Attagene CIS-FACTORIAL HepG2 Assay for human Forkhead box O (FoxO) (AID 2282943). To be noted: HepG2 Attagene cis-reporter, FoxO element, mRNA; actives raise or lower the signal. A digest of the protocol:
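Endogenous transcription factor activity read from multiplexed cis-promoter reporter transcripts in transiently transfected HepG2, 24 h after dosing. Reporter RNA measured via RT-PCR plus capillary electrophoresis of FAM-labeled products; gain or loss relative to DMSO.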

Assay [16] is described as follows: ATG_GATA_CIS: Attagene CIS-FACTORIAL HepG2 Assay for human GATA Binding Protein (AID 2282944). To be noted: HepG2 GATA cis-element reporter, Attagene multiplex mRNA; actives raise or lower the signal. In a few lines:
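Endogenous transcription factor activity was captured through cis-promoter-driven reporters in transfected HepG2 cells. After 24 h exposure, reporter transcripts were quantified by RT-PCR with fluorescent capillary electrophoresis, and responses fitted both directions against DMSO.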

Assay [17] is described as follows: ATG_GLI_CIS: Attagene CIS-FACTORIAL HepG2 Assay for human Zinc Finger Protein GLI1 (AID 2282945). To be noted: HepG2, Attagene cis-factorial reporter mRNA, GLI element; actives raise or lower the signal. In a few lines:
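Bidirectional curve fits relative to DMSO, using reporter mRNA levels from RT-PCR plus capillary electrophoresis. Cells were HepG2 transiently carrying cis-regulated reporter constructs, harvested 24 h after dosing.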

Assay [18] is described as follows: ATG_ISRE_CIS: Attagene CIS-FACTORIAL HepG2 Assay for human Interferon Regulatory Factor 1 (IRF1) binding to an Interferon-Stimulated Response Element (ISRE) (AID 2282948). To be noted: HepG2 ISRE cis-reporter (Attagene), mRNA transcription readout; actives raise or lower the signal. In a few lines:
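Read-out: fluorescent RT-PCR products resolved by capillary electrophoresis, reporting endogenous transcription factor activity via ISRE-driven reporter mRNA in transfected HepG2 cells dosed for 24 h; gain or loss fitted relative to DMSO.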

In assay [19] the target is Bile acid receptor (Homo sapiens) (UniProt Q96RI1). In words: ATG_IR1_CIS: Attagene CIS-FACTORIAL HepG2 Assay for human Nuclear Receptor Subfamily 1 Group H Member 4 (NR1H4), IR1 submotif (AID 2282946). To be noted: IR1 reporter transcription, actives raise or lower the signal. A digest of the protocol:
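HepG2 cells transiently transfected with multiplexed cis-element reporter units read endogenous transcription factor activity. After 24 h compound exposure, reporter mRNA was quantified by RT-PCR, fluorescent labelling, HpaI digestion and capillary electrophoresis; bidirectional fitting versus DMSO baseline.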

A short description of assay [20]: ATG_GRE_CIS: Attagene CIS-FACTORIAL HepG2 Assay for human Glucocorticoid Response Elements (GRE) (AID 2282947). To be noted: HepG2 GRE cis-reporter, Attagene multiplex mRNA; AC50: actives raise or lower the signal unless noted; outcome: actives raise or lower the signal unless noted. A digest of the protocol:
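Multiplexed cis-reporter mRNA induction, HepG2, 24 h post-dose. RT-PCR, FAM-labelled, HpaI-digested amplicons by CE. Bidirectional fit vs DMSO.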

The structures appear in SMILES notation. Active and inactive are the calls of the source. The calls were made as follows: active = hit-call score of the fitted dose curve at least 0.9, where 1 is the maximum; inactive = score below 0.9.

Chain of Bile acid receptor (Homo sapiens) (Q96RI1 whole entry, looked up): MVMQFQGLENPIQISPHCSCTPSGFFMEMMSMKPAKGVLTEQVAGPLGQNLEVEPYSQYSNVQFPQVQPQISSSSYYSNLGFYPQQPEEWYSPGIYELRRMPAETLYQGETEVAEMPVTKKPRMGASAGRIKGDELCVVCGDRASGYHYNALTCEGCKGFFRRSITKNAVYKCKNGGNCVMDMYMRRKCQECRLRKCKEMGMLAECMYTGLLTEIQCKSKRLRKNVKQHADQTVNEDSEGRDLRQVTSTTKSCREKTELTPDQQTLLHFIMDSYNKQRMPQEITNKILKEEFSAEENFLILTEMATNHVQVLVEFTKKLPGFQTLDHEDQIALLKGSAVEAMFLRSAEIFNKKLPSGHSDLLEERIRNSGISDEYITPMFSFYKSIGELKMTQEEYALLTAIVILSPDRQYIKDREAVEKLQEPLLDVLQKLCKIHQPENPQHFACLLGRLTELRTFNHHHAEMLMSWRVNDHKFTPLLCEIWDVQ
Chain of Hepatocyte nuclear factor 3-beta (Homo sapiens) (Q9Y261 whole entry, looked up, the tested form may be a part): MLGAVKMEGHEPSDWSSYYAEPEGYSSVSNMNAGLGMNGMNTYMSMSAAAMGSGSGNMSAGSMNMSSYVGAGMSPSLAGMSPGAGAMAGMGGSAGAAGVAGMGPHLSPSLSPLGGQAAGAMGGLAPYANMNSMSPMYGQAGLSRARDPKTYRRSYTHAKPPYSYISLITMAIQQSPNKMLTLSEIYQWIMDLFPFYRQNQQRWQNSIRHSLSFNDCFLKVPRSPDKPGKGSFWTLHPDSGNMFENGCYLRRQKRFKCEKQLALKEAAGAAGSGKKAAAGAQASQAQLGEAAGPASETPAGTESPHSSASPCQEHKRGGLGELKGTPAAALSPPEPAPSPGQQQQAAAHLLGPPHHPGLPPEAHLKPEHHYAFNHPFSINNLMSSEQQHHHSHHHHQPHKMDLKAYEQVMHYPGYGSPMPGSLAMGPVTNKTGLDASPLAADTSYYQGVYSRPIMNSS
Chain of Retinoic acid receptor alpha (Homo sapiens) (P10276 whole entry, looked up): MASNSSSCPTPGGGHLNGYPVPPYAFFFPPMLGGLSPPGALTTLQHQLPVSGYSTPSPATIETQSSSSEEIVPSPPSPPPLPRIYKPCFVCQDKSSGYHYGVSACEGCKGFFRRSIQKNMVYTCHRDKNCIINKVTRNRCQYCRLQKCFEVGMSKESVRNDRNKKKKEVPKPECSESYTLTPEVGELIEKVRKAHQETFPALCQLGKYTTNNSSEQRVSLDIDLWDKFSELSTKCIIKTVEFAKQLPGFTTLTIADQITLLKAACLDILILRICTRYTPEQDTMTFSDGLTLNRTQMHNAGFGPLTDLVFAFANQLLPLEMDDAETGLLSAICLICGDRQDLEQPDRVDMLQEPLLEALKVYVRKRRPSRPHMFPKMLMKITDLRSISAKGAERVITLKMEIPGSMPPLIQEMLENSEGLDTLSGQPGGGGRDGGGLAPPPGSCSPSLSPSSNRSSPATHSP
Chain of Transcription factor E2F1 (Homo sapiens) (Q01094 whole entry, looked up): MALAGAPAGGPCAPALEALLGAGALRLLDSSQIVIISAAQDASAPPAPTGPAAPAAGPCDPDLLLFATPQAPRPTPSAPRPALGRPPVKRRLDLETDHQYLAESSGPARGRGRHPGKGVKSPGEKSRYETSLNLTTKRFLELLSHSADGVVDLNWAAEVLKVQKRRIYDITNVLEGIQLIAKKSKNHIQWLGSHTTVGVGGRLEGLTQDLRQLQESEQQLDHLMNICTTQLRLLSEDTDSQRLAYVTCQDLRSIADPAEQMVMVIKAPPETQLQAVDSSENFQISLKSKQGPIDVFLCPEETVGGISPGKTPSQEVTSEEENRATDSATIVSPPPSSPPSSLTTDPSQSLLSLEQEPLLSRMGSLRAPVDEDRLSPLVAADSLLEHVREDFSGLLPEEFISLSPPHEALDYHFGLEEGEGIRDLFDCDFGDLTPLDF
Chain of Aryl hydrocarbon receptor (Homo sapiens) (P35869 whole entry, looked up): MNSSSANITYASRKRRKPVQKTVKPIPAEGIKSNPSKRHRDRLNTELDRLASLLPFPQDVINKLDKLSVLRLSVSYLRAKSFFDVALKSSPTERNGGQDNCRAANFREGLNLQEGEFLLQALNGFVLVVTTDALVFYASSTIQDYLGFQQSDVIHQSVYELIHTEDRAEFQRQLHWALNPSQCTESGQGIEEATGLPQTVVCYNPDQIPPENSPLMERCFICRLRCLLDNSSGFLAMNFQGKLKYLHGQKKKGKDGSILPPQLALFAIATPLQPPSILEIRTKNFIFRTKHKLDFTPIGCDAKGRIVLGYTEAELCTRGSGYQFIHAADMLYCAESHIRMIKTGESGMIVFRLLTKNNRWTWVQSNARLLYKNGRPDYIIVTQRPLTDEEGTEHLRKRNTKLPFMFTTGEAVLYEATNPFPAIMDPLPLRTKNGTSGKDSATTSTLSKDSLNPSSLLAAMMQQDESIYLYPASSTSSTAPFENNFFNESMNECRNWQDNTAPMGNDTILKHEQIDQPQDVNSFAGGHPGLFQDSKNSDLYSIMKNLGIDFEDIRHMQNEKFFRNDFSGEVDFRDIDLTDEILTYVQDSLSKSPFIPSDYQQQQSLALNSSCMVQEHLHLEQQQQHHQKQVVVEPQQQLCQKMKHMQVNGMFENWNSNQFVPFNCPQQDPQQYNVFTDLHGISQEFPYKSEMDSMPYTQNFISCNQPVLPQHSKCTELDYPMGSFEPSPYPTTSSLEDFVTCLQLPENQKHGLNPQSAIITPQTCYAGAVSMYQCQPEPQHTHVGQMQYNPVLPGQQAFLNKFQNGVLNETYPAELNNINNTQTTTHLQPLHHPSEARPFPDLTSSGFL

On to `NNc1nc(-c2ccc([N+](=O)[O-])cc2)cs1`, for which the outcome in assay [1], in [2], in [4], in [6], in assay [7] and in assay [8] was inactive. In addition, the compound was classed as inactive in [9], in assay [10], in assay [11], in [12], in assay [13] and in assay [14]. The compound was classed as inactive in [15], in [16], in [17] and in assay [18]. Moreover, the AC50 in assay [3] is 10.6 µM (active); in assay [5], 18.3 µM (active).
As for `O=C1C=CC(=O)N1c1cccc(N2C(=O)C=CC2=O)c1`, the compound was called inactive in assay [1], in assay [2], in assay [3], in assay [4], in assay [5] and in [6]. Further, the call in assay [7], in [8], in assay [9], in assay [10], in assay [11] and in [12] was inactive. Besides, the compound was classed as inactive in assay [13], in assay [14], in assay [15], in [16], in assay [17] and in assay [19]. Moreover, in [18], the compound was classed as inactive.
Take `CCCCCC(C)OC(=O)COc1ccc(Cl)c2cccnc12` (centres undefined): in [1], the AC50 is 100 µM (active). Further, the compound was called inactive in assay [2], in assay [3], in assay [4], in [5], in assay [6] and in assay [7]. Also, the result in assay [8], in [9], in [10], in assay [11], in [12] and in assay [13] was inactive. Also, the result in assay [14], in assay [15], in [16], in assay [17], in assay [19] and in [20] was inactive. Further, the compound was classed as inactive in assay [18].
In the case of `Cc1cncc(C)c1`, the result in assay [1], in [2], in assay [3], in [4], in [5] and in assay [6] was inactive. For the same compound, the result in [7], in assay [8], in assay [9], in assay [10], in assay [11] and in [12] was inactive. Besides, the call in assay [13], in assay [14], in assay [15], in [16], in [17] and in assay [19] was inactive. The compound was classed as inactive in assay [18].
Turning to `CC1CCC(C(=O)O)CC1` (centres undefined), the compound was called inactive in assay [1], in assay [2], in assay [3], in [4], in assay [5] and in assay [6]. The compound was classed as inactive in assay [7], in assay [8], in assay [9], in [10], in assay [11] and in assay [13]. The call in assay [15], in assay [16], in assay [17], in [19], in assay [20] and in [18] was inactive. Moreover, the AC50 in assay [12] was 30.5 µM (active).
As for `Cc1ccccc1OCC(=O)O`, the compound was called inactive in assay [1], in [2], in assay [3], in assay [4], in assay [5] and in assay [6]. Besides, the compound was called inactive in assay [7], in assay [8], in assay [9], in [10], in [11] and in assay [12]. Besides, the compound was called inactive in assay [13], in assay [15], in assay [16], in assay [17], in assay [20] and in [18]. For the same compound, the AC50 in assay [14] was 26 µM (active).
